# Reference: PubChem BioAssay AID588689 (Southern Research Specialized Biocontainment Screening …, 2011)
# Out of some 340,000 compounds screened, about 1,000 (0.29%) were called active. Cut-off read from the data, not from the text of the source: inconclusive = inhibition above about 29% without an active follow-up result; inactive = below that. These entries were drawn from the full list. Entries with a potency or affinity are not part of this list.
# Molecular target: Genome polyprotein (Dengue virus type 2 (strain 16681-PDK53)) (UniProt P29991)
# Experiment: Dengue-2 NS5 methyltransferase inhibitors, primary screen, biochemical, confirmation dose response (AID 588689)
# Details: Dengue-2 NS5 methyltransferase capping enzyme assay, at 25 µM, stronger effect = higher value
# [1] = measured here: pilot screen replicate inhibition
Compound,inhibition,inhibition [1] [%]
O=C1NC2=C(C(=O)CCC2)C(c2ccc3ncccc3c2)N1 (stereo not given),0% (inactive),
C[C@H](CO)N1C[C@H](C)[C@@H](CN(C)C(=O)Nc2cc(F)ccc2F)Oc2ncc(-c3cccc(F)c3)cc2C1=O,0.58% (inactive),
O=C1C=C(c2ccc(C(=O)O)cc2)C[C@@H](c2ccc3c(c2)OCO3)C1,0.83% (inactive),
O=C(Cn1c(C(F)(F)F)nc2ccccc21)Nc1ccccc1N1CCOCC1,0.69% (inactive),
Cc1cc(-c2ccco2)n(CC(=O)NCCCc2ccccc2)n1,-4.87% (inactive),
N#Cc1c(-c2ccccc2)nc(SCc2cccc(Cl)c2)[nH]c1=O,19.5% (inactive),
COC(=O)c1cccc(CSc2nc(-c3ccccc3)c(C#N)c(=O)[nH]2)c1,11.1% (inactive),
O=C(CCC(=O)N1CCCC(Nc2ccccc2)C1)c1ccc(F)cc1 (stereo not given),2.72% (inactive),
COCCOC(=O)c1sc2nc[nH]c(=O)c2c1C,-12.3% (inactive),
Cc1ccc(S(=O)(=O)N2CCN(Cc3cccnc3)CC2)cc1,2.57% (inactive),
CC(=O)Nc1ccc(S(=O)(=O)N(C)CC(=O)OC(C)C(=O)NC2CCCCC2)cc1 (stereo not given),-5.07% (inactive),
COc1ccccc1N=Nc1c(C)[nH]n(-c2ccccc2)c1=O,1.98% (inactive),-4.55
COc1cccc(C(C[N+](=O)[O-])c2c(C)[nH]n(-c3ccccc3)c2=O)c1 (stereo not given),8.91% (inactive),
Cc1[nH][nH]c(=O)c1C(c1ccccc1[N+](=O)[O-])C(C#N)C#N (stereo not given),-2.95% (inactive),
Cc1[nH][nH]c(=O)c1[C@@H](c1ccccc1[N+](=O)[O-])C(C#N)C#N,14.4% (inactive),
Cc1[nH]n(-c2ccccc2)c(=O)c1C(C[N+](=O)[O-])c1ccccc1Cl (stereo not given),-8.87% (inactive),
Cc1c(C(c2cccc([N+](=O)[O-])c2O)c2c(C)n(C)n(-c3ccccc3)c2=O)c(=O)n(-c2ccccc2)n1C,-5.62% (inactive),
S=C(Nc1ccccc1Cl)NC1CCCCCC1,-2.33% (inactive),
Cc1nnc(SCC(=O)Nc2nsc(-c3ccc(Cl)cc3)n2)s1,2.61% (inactive),
CCOc1ccc(S(=O)(=O)N2CCN(S(=O)(=O)c3ccc(C(C)=O)cc3)CC2)cc1,-2.49% (inactive),
CC1CN(CCc2ccccc2)C(C)C/C1=N/O (stereo not given),-3.09% (inactive),
Cc1c(Cl)cccc1NC(=S)N(Cc1cccnc1)Cc1ccccc1Cl,-4.52% (inactive),

Compound,inhibition,inhibition [1] [%]
O=C(NCCS(=O)(=O)NCc1cccs1)c1ccccc1,0% (inactive),
COc1ccc(C(=O)c2ccccc2C(=O)c2ccccc2)cc1,-0.81% (inactive),
Cc1cc(/C=C2/C(=O)NN(c3ccccc3)C2=O)c(C)n1-c1cccc(O)c1,6.37% (inactive),
COC(=O)C1=C(C)NC(=O)/C1=C\c1cc(C)n(-c2ccccc2)c1C,5.15% (inactive),
COC(=O)C1=C(C)NC(=O)/C1=C\c1cc(C)n(-c2ccccc2F)c1C,5.5% (inactive),
Cc1cc(/C=C2/C(=O)NN(c3ccccc3)C2=O)c(C)n1-c1ccc(O)cc1,5.82% (inactive),
Cc1nc(SCC(=O)N2CC(=O)Nc3ccccc32)nc(C)c1C,2.34% (inactive),
Cc1ccc(CS(=O)Cc2ccc(C(=O)NCc3ccc4c(c3)OCO4)o2)cc1 (stereo not given),-13.8% (inactive),
CC1CC(C)CN(S(=O)(=O)c2cccc(C(=O)N3CCN(c4ccc(F)cc4)CC3)c2)C1 (stereo not given),-0.73% (inactive),
CC(C)NC(=O)C1CCN(C(=O)N(C)C)CC1,0.71% (inactive),
Cc1c(NC(=S)NC(=O)c2ccc(-c3ccc(Cl)cc3)o2)cccc1C(=O)O,8.19% (inactive),
O=C(O)c1ccc(NC(=S)NC(=O)c2ccc(-c3ccc(Br)cc3)o2)cc1,-8.03% (inactive),
O=Nc1c(-c2ccccc2)n(O)[n+]([O-])c1-c1ccccc1,-16.7% (inactive),
COc1cccc(CN2CC(C(=O)NCCN3CCOC3=O)CCC2=O)c1 (stereo not given),-9.76% (inactive),
COC(=O)C1=CN(c2ccc(OC)cc2)C=C(C(=O)OC)C1c1ccc([N+](=O)[O-])cc1,-9.75% (inactive),
Cc1ccc(Cn2nnc(C(=O)Nc3cccc(C)c3C)c2N)cc1,-0.68% (inactive),
Cc1cccc(S(=O)(=O)Nc2ccc(-n3c(C)nc4ccccc4c3=O)cc2)c1,-5.8% (inactive),
CSc1nc(O)c(C(c2ccc(C)cc2)c2c(O)nc(SC)[nH]c2=O)c(=O)[nH]1,5.27% (inactive),4.26
C=CCOc1ccc(S(C)(=O)=O)cc1,1.32% (inactive),
CSc1nc(Cl)c(Cc2ccc(OC(C)C)cc2)c(N(C)C)n1,-2.55% (inactive),
C=CCOc1ccc(Oc2cc(C)nc(SC)n2)nn1,-6.11% (inactive),
COc1nc(SC)nc(Cl)c1Cc1ccc(OC(C)C)cc1,-6.55% (inactive),

Compound,inhibition,inhibition [1] [%]
CSc1nc(O)c(C(c2ccccc2)c2c(O)nc(SC)[nH]c2=O)c(=O)[nH]1,-1.55% (inactive),
CN1CCN(C(=O)/C(=C/c2cn(S(=O)(=O)N(C)C)c3ccccc23)NC(=O)c2ccccc2F)CC1,-5.9% (inactive),
CCC(C(=O)Nc1cccnc1)n1c(=O)[nH]c2ccccc2c1=O (stereo not given),-5.9% (inactive),
Cc1ccc(NC(=O)C2CCCN(C(=O)Nc3ccc(F)cc3)C2)cc1 (stereo not given),-4.13% (inactive),
Cc1cc(=O)[nH]c(-c2cccs2)n1,10.8% (inactive),
CC[C@H](C)Cc1cn([C@@H](CCCN=C(NC(=O)OC(C)(C)C)NC(=O)OC(C)(C)C)C(=O)NCCCCCCCCCCC(=O)N2CCN(C(=O)OC(C)(C)C)CC2)nn1,-0.83% (inactive),
Cc1csc(N(C(=O)c2cccc(S(=O)(=O)N(C)C)c2)c2ccccc2)n1,-1.38% (inactive),
CCC(C(=O)OCC(=O)Nc1ccc2[nH]c(=O)[nH]c2c1)c1ccccc1 (stereo not given),2.16% (inactive),
COc1ccc(N(CC(=O)NCCSCc2ccco2)S(=O)(=O)c2ccccc2)cc1,-3.68% (inactive),
Fc1cccc(/C=N/Nc2nccnc2Cl)c1,-2.31% (inactive),
Cc1ccc([C@@H]2CC=C(C(=O)O)[C@H](c3ccccc3)N2S(=O)(=O)c2ccccc2C)cc1,11.1% (inactive),
Cc1ccccc1S(=O)(=O)N1[C@@H](c2ccccc2)C(C(=O)O)=CC[C@H]1c1ccc(Cl)cc1,12.8% (inactive),
Cc1ccccc1S(=O)(=O)N1[C@@H](c2ccc(Cl)cc2)C(C(=O)O)=CC[C@H]1c1ccc(Cl)cc1,23.8% (inactive),2.15
Cc1ccc([C@H]2C(C(=O)O)=CC[C@@H](c3ccc(C)cc3)N2S(=O)(=O)c2ccccc2C)cc1,13.7% (inactive),
COc1cccc(NC(=O)c2ccc(N3C(=O)C4CC=CCC4C3=O)cc2)c1 (stereo not given),0.77% (inactive),
CN(C)C(CNC(=O)C1CCN(S(=O)(=O)c2cccc(C(F)(F)F)c2)CC1)c1ccccc1 (stereo not given),0% (inactive),
O=C(COc1ccc(F)c(Cl)c1)Nc1ccc(N2CCOCC2)cc1,-11.9% (inactive),
O=C(O)C(Cc1ccc(O)cc1)N1C(=O)c2ccccc2C1=O (stereo not given),-2.65% (inactive),
CN1C(=O)/C(=C2\SC(=S)N(C(CCC(=O)O)C(=O)O)C2=O)c2ccccc21 (stereo not given),8.73% (inactive),
CCCC(C(=O)O)N1C(=O)/C(=C/c2cccn2C)SC1=S (stereo not given),-53.1% (inactive),
Cc1c(N2C(=O)/C(=C3\C(=O)N(CC(=O)O)c4ccccc43)SC2=S)c(=O)n(-c2ccccc2)n1C,36.3% (inactive),
O=C(Nc1ccccc1)N1CCNCC1,-6.32% (inactive),

Compound,inhibition,inhibition [1] [%]
CC1(C)OC1(C#N)c1ccccc1 (stereo not given),-5.44% (inactive),
CCN(CC)S(=O)(=O)c1ccc(Nc2ccc(-c3ccc4c(c3)OCCO4)nn2)cc1,-4.94% (inactive),
CC(=O)N1CCN(c2ccc(NC(=S)NC(=O)c3ccc(C)c([N+](=O)[O-])c3)cc2)CC1,-2.35% (inactive),
O=C(NC(=O)c1cc([N+](=O)[O-])ccc1Cl)C1=C(N2CCCC2)COC1=O,-8.37% (inactive),
Cn1c(=N)c(S(=O)(=O)c2ccccc2)cc2c(=O)n3ccccc3nc21,-8.12% (inactive),
CCOC(=O)C1(C)/C(=N/Nc2ccc(Cl)cc2)C(=O)C(=O)N1c1ccccc1 (stereo not given),3.28% (inactive),
CCOC(=O)C1(C)/C(=N/Nc2ccccc2Cl)C(=O)C(=O)N1c1ccccc1 (stereo not given),-3.23% (inactive),
COC(C[C@@H](O)C[C@H](O)[C@@H](C)OCc1ccccc1)OC,-8.19% (inactive),
CC/C(=N/NC(=O)c1ccc2c(c1)OCO2)c1ccccc1O,3.08% (inactive),
Cc1cccc(CN2CCN(CC(=O)N3CCCC3)C2=O)c1,-5.66% (inactive),
CC(=O)C1=C(O)C(=O)N(c2cc(C(C)(C)C)on2)C1c1ccc(Br)cc1 (stereo not given),13.1% (inactive),
CC(=O)C1=C(O)C(=O)N(Cc2cccnc2)C1c1ccc(C(C)C)cc1 (stereo not given),-5.44% (inactive),
CC1=NNC(=O)C1C(c1ccc(F)cc1)C(C#N)C#N (stereo not given),-10.2% (inactive),
CC1=NNC(=O)C1C(c1ccccc1)C(C#N)C#N (stereo not given),-4.84% (inactive),
CC1=NN(Cc2ccccc2)C(=O)C1C(c1ccncc1)C(C#N)C#N (stereo not given),13.5% (inactive),
Cc1cccc(CN2CCN(C(c3ccccc3)c3ccc(Cl)cc3)CC2)c1 (stereo not given),2.93% (inactive),
S=C(N/N=C/c1ccc(Br)cc1)N1CCCCC1,2.36% (inactive),
CC(C)c1ccc(S(=O)(=O)N2CCN(C(=O)CCNS(=O)(=O)c3ccccc3F)CC2)cc1,2.2% (inactive),
CCN1CCN(C(=O)/C=C/c2ccc(OC)cc2)CC1,0% (inactive),-2.12
CCn1c([N+](=O)[O-])nc2c1c(=O)[nH]c(=O)n2C,-10.1% (inactive),
